We go through seven molecules from PubChem BioAssay (NCI).

Among the test systems are HCT-15 colon; HT29 colon; SNB-75 CNS; SNB-19 CNS; U251 CNS; PC-3 prostate; SK-MEL-5 melanoma; UACC-62 melanoma; LOX IMVI melanoma; SK-MEL-28 melanoma; SK-MEL-2 melanoma; EKVX NSCLC; SN12C renal; UO-31 renal; TK-10 renal; ACHN renal; CAKI-1 renal; A498 renal; CCRF-CEM leukemia; MOLT-4 leukemia.
Holding throughout (assay): NCI-60 one-dose screen, 48 h (100 = growth as untreated, 0 = no growth, -100 = all killed)
What all share (conditions): 10 µM unless noted

The panel holds about 83,000 compounds, 20% with a hit somewhere; the sample as a whole holds those more often.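 Testing used 96-well plates and a 48-hour single-concentration exposure. Example: -40 means 40% of the starting cells died.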 Unmarked numbers belong to inactive results. Calls of active or inactive are those of the source. How the source made its calls: active means growth percent below 10; inactive means the rest.

For `Fc1cnccc1C1CC(c2ccc(N3CCNCC3)cc2)=NN1` (stereo not given), the growth in the assay on HCT-15 colon is 97.6%; in the assay with HT29 colon, 60.2%; in the assay on SNB-75 CNS, 101%; in the assay with SNB-19 CNS, 97.5%; in the assay on U251 CNS, 95.1%; with PC-3 prostate it was 70.3%. Also, the growth with SK-MEL-5 melanoma is 85.8%; in the assay on UACC-62 melanoma, 81.9%; in the assay with LOX IMVI melanoma, 94.3%; in the assay with SK-MEL-28 melanoma, 116%; with SK-MEL-2 melanoma, 92.7%; with EKVX NSCLC it was 91%. Besides, the growth was 89.6% in the assay with SN12C renal; 77.2% in the assay on UO-31 renal; 123% in the assay with TK-10 renal; 99.9% in the assay with ACHN renal; 80.6% in the assay with CAKI-1 renal; 97.2% in the assay on A498 renal. Also, the growth was 80.8% with CCRF-CEM leukemia and 74.2% in the assay with MOLT-4 leukemia.
Regarding `O=C(CSC(=S)n1cnnc1)NC(=O)c1ccccc1`, the growth is 107% in the assay on HCT-15 colon; 104% with HT29 colon; 95% in the assay on SNB-75 CNS; 109% with SNB-19 CNS; 116% with U251 CNS; 102% in the assay on PC-3 prostate. Further, the growth with SK-MEL-5 melanoma was 109%; in the assay on UACC-62 melanoma it was 110%; in the assay on LOX IMVI melanoma, 97%; in the assay on SK-MEL-28 melanoma, 113%; in the assay with SK-MEL-2 melanoma it was 106%; with EKVX NSCLC it was 104%. Besides, the growth is 103% with SN12C renal; 87.8% in the assay with UO-31 renal; 101% in the assay on TK-10 renal; 105% with ACHN renal; 104% in the assay on CAKI-1 renal; 106% in the assay with A498 renal. Also, the growth in the assay with CCRF-CEM leukemia was 99.2%; in the assay on MOLT-4 leukemia, 102%.
As to `CCOC(=O)Cc1cnc(N/N=C(\C)c2cc3ccccc3o2)s1`, the growth in the assay with HCT-15 colon was 105%; in the assay on HT29 colon, 85.5%; with SNB-75 CNS, 105%; in the assay with SNB-19 CNS it was 95%; in the assay on U251 CNS, 91.3%; in the assay on PC-3 prostate, 78%. The growth is 99.3% with SK-MEL-5 melanoma; 86.3% in the assay with UACC-62 melanoma; 86% with LOX IMVI melanoma; 110% with SK-MEL-28 melanoma; 113% in the assay with SK-MEL-2 melanoma; 85.1% in the assay with EKVX NSCLC. Also, the growth was 99.1% in the assay with SN12C renal; 64.7% with UO-31 renal; 144% with TK-10 renal; 90.7% in the assay with ACHN renal; 81.6% in the assay with CAKI-1 renal; 113% in the assay with A498 renal. Further, the growth with CCRF-CEM leukemia is 92.5%; with MOLT-4 leukemia it was 55.5%.
Take `CSc1nc2ncc([N+](=O)[O-])c(=O)n2[nH]1`: the growth with HCT-15 colon is 105%; in the assay with HT29 colon it was 107%; in the assay with SNB-75 CNS it was 93%; with SNB-19 CNS it was 103%; in the assay on U251 CNS, 102%; in the assay with PC-3 prostate, 98.1%. Besides, the growth with SK-MEL-5 melanoma was 103%; in the assay with UACC-62 melanoma it was 101%; with LOX IMVI melanoma, 101%; with SK-MEL-28 melanoma, 105%; in the assay on SK-MEL-2 melanoma, 107%; with EKVX NSCLC, 100%. The growth was 108% in the assay with SN12C renal; 87.5% in the assay on UO-31 renal; 97.8% in the assay with TK-10 renal; 103% with ACHN renal; 92.8% in the assay on CAKI-1 renal; 88.3% in the assay on A498 renal. The growth in the assay with CCRF-CEM leukemia was 99.6%; in the assay with MOLT-4 leukemia, 129%.
Consider `Clc1cc(Cl)c(Cl)c(-c2nnc(SCc3ccncc3Br)o2)c1`, for which the growth with HCT-15 colon is 112%; in the assay with HT29 colon it was 102%; in the assay on SNB-75 CNS, 84.4%; in the assay on SNB-19 CNS, 102%; with U251 CNS it was 90.3%; with PC-3 prostate, 92.4%. Moreover, the growth with SK-MEL-5 melanoma was 81.8%; in the assay on UACC-62 melanoma, 89.7%; with LOX IMVI melanoma, 95%; in the assay with SK-MEL-28 melanoma, 94.4%; in the assay on SK-MEL-2 melanoma, 91.8%; with EKVX NSCLC it was 84.5%. The growth in the assay on SN12C renal is 92.3%; in the assay with UO-31 renal it was 67.4%; with TK-10 renal, 117%; in the assay on ACHN renal it was 94.4%; in the assay on CAKI-1 renal, 65.8%; in the assay on A498 renal, 94.8%. The results for the growth in the assay with CCRF-CEM leukemia and in the assay with MOLT-4 leukemia were 77.1% and 75.1%, respectively.
Consider `COc1ccc2c(c1)CC[C@H](O)/C2=C/c1cc(OC)c(OC)c(OC)c1`, for which the growth in the assay with HCT-15 colon is 13.9%; with HT29 colon, 0.825% (active); in the assay on SNB-75 CNS it was 19.1%; in the assay with SNB-19 CNS, 38.3%; in the assay on U251 CNS, 13.3%; with PC-3 prostate it was 17.8%. For the same molecule, the growth in the assay with SK-MEL-5 melanoma was -40% (active); with UACC-62 melanoma it was 31.8%; with LOX IMVI melanoma, 18.2%; in the assay with SK-MEL-28 melanoma it was 61.5%; with SK-MEL-2 melanoma it was 43.5%; in the assay with EKVX NSCLC, 38%. Besides, the growth in the assay on SN12C renal was 37.6%; in the assay with UO-31 renal, 34.3%; in the assay with TK-10 renal it was 66.6%; in the assay on ACHN renal, 26.4%; in the assay with CAKI-1 renal, 30.5%; in the assay with A498 renal it was -9.18% (active). In addition, the results for the growth in the assay on CCRF-CEM leukemia and in the assay with MOLT-4 leukemia were 5.74% (active) and 13.5%, respectively.
Take `O=C(OC(CO)C(=O)NC12CC3CC(CC(C3)C1)C2)c1ccc(Cl)cc1` (stereo not given): the growth is 99.4% in the assay on HCT-15 colon; 100% in the assay on HT29 colon; 102% in the assay on SNB-75 CNS; 98.8% with SNB-19 CNS; 96.7% with U251 CNS; 98.6% with PC-3 prostate. The growth in the assay with SK-MEL-5 melanoma was 98.3%; with UACC-62 melanoma, 96.6%; in the assay on LOX IMVI melanoma, 101%; in the assay on SK-MEL-28 melanoma, 108%; in the assay with SK-MEL-2 melanoma, 106%; with EKVX NSCLC, 96.9%. Further, the growth in the assay on SN12C renal is 109%; in the assay with UO-31 renal, 88.7%; with TK-10 renal it was 102%; with ACHN renal, 100%; in the assay with CAKI-1 renal, 99.4%; with A498 renal, 103%. Also, the growth in the assay with CCRF-CEM leukemia is 88.8%; in the assay with MOLT-4 leukemia, 98.7%.
